Measured values as given in PubChem BioAssay AID1117319 (Southern Research Institute, 2015).
Values joined by “and” are separate entries in the source; they are usually repeats but may differ in a detail not shown here. Equal entries are not always repeated. The whole screen tested about 260,000 compounds, of which about 1,500 (0.58%) were called active. Roughly 5% stayed inconclusive and do not appear here.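 How the source made its calls: active means inhibition above a set limit at one or more doses, reproduced on every date tested; inconclusive means results disagree between test dates, or hit never tested in dose response; inactive means the rest.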 Not all results are given here. Results with a measured potency or affinity are listed apart.

Molecular target: Virion infectivity factor (Human immunodeficiency virus type 1 group M subtype B (isolate BH10)) + Virion infectivity factor (Human immunodeficiency virus type 1 group M subtype B (isolate BRU/LAI)) + Virion infectivity factor (Human immunodeficiency virus type 1 group M subtype B (isolate PCV12)) + Virion infectivity factor (Human immunodeficiency virus type 1 group M subtype B (isolate HXB2)) + DNA dC->dU-editing enzyme APOBEC-3G (Homo sapiens) (UniProt P69720+P69721+P69722+P69723+Q9HC16)
Test: inhibitors of Vif binding to APOBEC3G peptide, primary screen, biochemical, TR-FRET, GST-Vif 1-94, biotin-A3G peptide, dose response retest (AID 1117319);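 further: Vif residues 1-94 fused to GST binding biotinylated APOBEC3G peptide 110-148; 0% = full assay without inhibitor and 100% = GST in place of GST-Vif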
Settings: active compounds read high

inhibition, inactive:
O=C(c1ccc(NS(=O)(=O)c2ccccc2)cc1)N1CCN(Cc2ccc3c(c2)OCO3)CC1 -2.32% and -6.24%, CCc1ccc(N(CC)C(=O)Cc2c(C(=O)O)n(C)c3ccccc23)cc1 3.87%, C=CCOC(=O)C1=C(C)N=C2SCCC(=O)N2C1c1ccc(OC(=O)c2ccco2)cc1 (stereo not given) -4.13%, Cn1c(-c2cnn(-c3ccccc3)c2-n2cccc2)n[nH]c1=S -6.44%, CCN(CC)Cc1cc(C(C)=O)ccc1O 1.01%, CCc1oc(C(=O)O)cc1CN(CC)CC 19%, O=C(COC(=O)c1cc(=O)[nH]c2ccccc12)Nc1nccs1 0.86%, Cc1ccc(C(=O)C2=C(O)C(=O)N(c3ncccn3)C2c2ccc(Cl)cc2)o1 (stereo not given) -30.5%, Cc1ccc(C(=O)C2=C(O)C(=O)N(c3ncccn3)C2c2ccc(Br)cc2)o1 (stereo not given) 10.3%, Cc1ccc(-n2c(-c3ccccc3)nnc2-c2cccs2)cc1 -9.97%, O=C(CCc1ccc(S(=O)(=O)NCc2ccccc2)cc1)N1CCN(Cc2ccc3c(c2)OCO3)CC1 1.72%, COC(=O)CCC(=O)OC1(C)C(=O)C=C2C=C(C3CC3)N(CCc3ccccn3)C=C2C1=O (stereo not given) -2.65%, CC1(C)CC(=O)CC(C)(C)N1OC(=O)c1ccco1 0.85%, COC(=O)CCC(=O)OC1(C)C(=O)C=C2C=C(C3CC3)N(c3cccc(C#N)c3)C=C2C1=O (stereo not given) 11.9%, CCCCC1=CC2=CC(=O)C(C)(OC(=O)CC)C(=O)C2=CN1Cc1ccccc1 (stereo not given) 25%, CN1/C(=C\C(=O)COC(=O)c2ccco2)C(C)(C)c2ccccc21 3.26%, COC(=O)CCC(=O)OC1(C)C(=O)C=C2C=C(C3CC3)N(C3CCCCC3)C=C2C1=O (stereo not given) 17.8%, COCCN1C=C2C(=O)C(C)(OC(=O)CCC(=O)OC)C(=O)C=C2C=C1C1CC1 (stereo not given) 10.6%, CCCCC1=CC2=CC(=O)C(C)(OC(=O)CC)C(=O)C2=CN1CCc1ccccn1 (stereo not given) 21.2%, CCN(CC(=O)NC)S(=O)(=O)c1ccc(Br)cc1 0.33%, CCc1ccccc1NC1=NCC(=O)N1Cc1ccc(OC)cc1 -4.85%, CCCCCC(O)(c1ccc(OCC)cc1)C(CN1CCOCC1)c1ccccc1 (stereo not given) -5.23%, COc1cccc(NC(=O)CN2C(=O)COc3ccc(S(=O)(=O)N4CCC(C)CC4)cc32)c1 -1.2%, OCCC1CN(Cc2cccc3nonc23)CCN1Cc1ccsc1 (stereo not given) 21.2%, CC(C)CCNC(=O)C(c1ccco1)N(CC1CCCO1)C(=O)Cn1nnc2ccccc21 (stereo not given) 18.9%, COC(=O)CCC(=O)OC1(C)C(=O)C=C2C=C(C3CC3)N(c3ccccc3)C=C2C1=O (stereo not given) 21.6%, CCCCC1=CC2=CC(=O)C(C)(OC(=O)CC)C(=O)C2=CN1C1CCCCC1 (stereo not given) 18.3%, C=CCN1C=C2C(=O)C(C)(OC(=O)C3CCCC3)C(=O)C=C2C=C1c1ccsc1 (stereo not given) 22.2%, COC/C=C/C1=CC2=CC(=O)C(C)(OC(=O)c3cnc4ccccc4n3)C(=O)C2=CN1C(CO)CO (stereo not given) 19.5%, COc1ccc(CN2C=C3C(=O)C(C)(OC(=O)C4CCCC4)C(=O)C=C3C=C2c2ccsc2)cc1 (stereo not given) 31%, CC1(OC(=O)C2CCCC2)C(=O)C=C2C=C(c3ccsc3)N(CCCCO)C=C2C1=O (stereo not given) 21.2%, CCOC(=O)C1=C(COC(=O)Cc2ccccc2)NC(=O)NC1C (stereo not given) 2.89%, CCCS(=O)(=O)c1nc(S(=O)(=O)c2ccc(C)cc2)c(N2CCCC2)s1 -10.9%, O=C1C2CC=CCC2C(=O)N1c1ncn[nH]1 (stereo not given) 0.84%, COc1cccc(OC)c1C(=O)Nc1ccccc1NC(=O)c1c(OC)cccc1OC -6.67%, O=[N+]([O-])c1ccc(/C=N/n2cn[nH]c2=S)cc1 0.85%, O=S(=O)(NC1CC1)c1ccc(S(=O)(=O)N2CCc3ccccc32)cc1 18.3%, COc1cc2c(cc1OC)C1c3ccc(OC)c(OC)c3OCC1(O)C2 (stereo not given) -4.73%, CCN(CC(=O)Nc1ccc(OC)cc1)C(=O)c1ccc2c(=O)n3c(nc2c1)CCC3 -5.14%, CN(C)/C=C1\NC(=S)N(c2ccccc2)C1=O -8.51%, O=C1C(Cc2ccccc2)NC(=S)N1c1ccccc1 (stereo not given) -3.85%, O=C1/C(=C/c2ccco2)N=C(N2CCCCC2)N1c1ccccc1 23.7%, O=C1/C(=C\c2cccnc2)SC(=S)N1c1ccc(F)cc1 1.49%, CC1CNC(=S)N(c2ccc(F)cc2)C1=O (stereo not given) -6.26%, CCOc1cccc(/C=C2\NC(=S)N(c3ccccc3)C2=O)c1O 8.76%, Cc1ccc2c(C)c(C(=O)NCCc3ccco3)oc2c1C -1.77%, CN(CC(=O)Nc1ccc(Cl)c(C(F)(F)F)c1)C(=O)c1cc(=O)[nH]c2ccccc12 1.56%, Cc1ccc(C(=O)CCC(=O)Nc2ccc(C)cn2)cc1 -9.87%, Cc1ccnc(NC(=O)CCC(=O)N(CC(=O)NCc2ccccc2)c2ccc3c(c2)OCO3)c1 12.1%, Cc1cc(C)nc(SCc2cc(=O)c(OC(=O)c3ccc(Cl)c([N+](=O)[O-])c3)co2)n1 31.3%, CN(C1=C(NC(=O)c2ccccc2)C(=O)c2ccccc2C1=O)C1CCS(=O)(=O)C1 (stereo not given) 23.9%, CN(c1ccc(C(=O)Nc2ccc(Cl)cn2)cc1)S(=O)(=O)c1ccccc1 18.3%, Fc1cccc(NC(=S)N2CCCCC2)c1 1.92%, Cc1ccc(CC(NC(=O)c2ccccc2)C(=O)N2CCCC2C(=O)O)cc1 (stereo not given) -0.14%, O=C(O/N=C1\CCS(=O)(=O)c2sccc21)C1CC1 -8.69%, O=C1C(Cl)=C(NCCc2ccccc2)C(=O)c2ccccc21 14.2%, Nc1c(Cl)cc2c(c1Oc1ccccc1)C(=O)c1ccccc1C2=O 7.9%, Cc1ccc(NS(=O)(=O)c2ccc(C(=O)N3CCCC(C(F)(F)F)C3)cc2)cc1 (stereo not given) -6.68%, O=C1/C(=C/c2ccccn2)SC(=S)N1c1cccc(O)c1 1.67%, O=C(COc1ccccc1F)Nc1ccc2[nH]c(=O)[nH]c2c1 -2.63%, COC(=O)c1cc(NC(=O)c2cc(-c3ccc(Cl)cc3)oc2C(F)(F)F)ccc1N1CCOCC1 -11.7%, CC(C)C(NC(=O)/C(=C/c1ccco1)NC(=O)c1ccc(Br)o1)C(=O)O (stereo not given) 25.7%, CSCCC(NC(=O)/C(=C/c1ccco1)NC(=O)c1ccc(Br)o1)C(=O)O (stereo not given) 13.7%, COc1cc(/C(O)=C(\C#N)c2nc3ccccc3[nH]2)cc(OC)c1OC 3.24%, Cc1ccc(Cl)cc1N1CCN(C(=O)COc2ccc(S(=O)(=O)NC(C)C)cc2)CC1 6.57%, O=C(COc1ccc2c(c1)CCC2)N1CCN(c2ccc(F)cc2)CC1 4.96%, Cc1cc(C)n(CC(O)COc2ccccc2[N+](=O)[O-])n1 (stereo not given) 10.6%, COc1ccc(C2C(C#N)=C(N)Oc3c2oc(CO)cc3=O)cc1 (stereo not given) -2.28%, N#CC1=C(N)Oc2c(oc(CO)cc2=O)C1c1cccs1 (stereo not given) 26.6%, O=C(OCC(=O)N1CCc2ccccc21)c1ccccn1 -3.08%, Cc1ccc(S(=O)(=O)N2CCOCC2)cc1C(=O)NC1CCCCC1 1.31%, CCOC(=O)c1sc2nc(CC(=O)OC)nc(NCc3ccc(F)cc3)c2c1C -3.02%, CCOC(=O)c1sc2nc(CC(=O)OC)nc(NCc3ccc(Cl)cc3)c2c1C -0.39% and -4.73%, CC(Oc1cccc(Cl)c1)C(=O)NNC(=O)c1cccnc1 (stereo not given) -4.59%, COC(=O)c1ccc(C(=O)OC)c(=O)[nH]1 0.04%, COC(=O)c1ccc(N)cc1O -0.17%, Cc1nc2nc(-c3ccccc3)[nH]n2c(=O)c1C 21.8%, Cn1c(=O)c2c(-c3ccccc3)n(Cc3ccccn3)cc2n(C)c1=O -0.87%, CC(=O)Nc1ccc(N2C(=O)CC(Sc3nc(C)cc(C)n3)C2=O)cc1 (stereo not given) 2.02%, CN(C)S(=O)(=O)c1ccc(N2CCCC2)c(C(=O)Nc2ccc(N3CCOCC3)cc2)c1 -0.06%, CC(=O)NCCc1ccc(C(=O)COC(=O)c2cccn2C)cc1 -0.53%, O=C(N/N=C/c1ccc(Cl)cc1Cl)C1CCN(c2ncc(C(F)(F)F)cc2Cl)CC1 0.03%, COc1cccc(/C=C/C(=O)c2cccc([N+](=O)[O-])c2)c1OC -0.4%, CN(C)/C=C/C(=O)/C=C/c1ccc(Cl)cc1Cl 0.37%, NNC(=O)/C=C/c1ccc(Cl)cc1Cl -9.79%, COc1ccc(NC(=O)/C=C/c2cc(Br)ccc2OC)cc1 -0.44%, COc1ccc(OC)c(/C=C/C(=O)c2ccc(Cl)cc2)c1 -4.03%, COc1cccc(/C=C/C(=O)c2ccc3c(c2)OCCO3)c1OC -6.76%, COc1ccc(C(=O)/C=C/c2ccc(OC)cc2OC)c(O)c1 -6.99%, COc1ccc(/C=C/C(=O)c2ccccc2)c(OC)c1 2.19%
